# Results as given in the supplement of paper PMC10849652.
# The full data set covers some 8,800 targets. This sample favours those with a hit. About 0.5% of all pairs of compound and target were hits. Values without a mark were called inactive.
# Columns and labels:
# Assay in all cases: log2 fold change, soluble protein after heating vs DMSO (PISA); higher = thermal stabilisation; K562 lysate, 10 uM; active = over 0.2 and 3.5 SD of the protein, either way, in both replicates (recomputed)
# alvocidib = compound: CN1CC[C@H](c2c(O)cc(O)c3c(=O)cc(-c4ccccc4Cl)oc23)[C@H](O)C1 [alvocidib]
# Method in brief: (§1)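 K562 pellets were dounce-homogenised in PBS pH 7.4 containing 1 mM MgCl2, and the crude extract, at 1 mg/mL protein, was exposed to 10 μM compound for 30 min. Aliquots were heated for 3 min across 48°C-58°C, pooled, brought to 0.5% NP-40 at 4°C and spun at 21,000xg for 90 min, with the supernatant taken as soluble protein. TMTpro 16plex LC-MS/MS with equalised channel sums quantified that protein. Values are log-two fold changes in thermal stability relative to solvent controls, taken from duplicates.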
# Tubastatin A = compound: CN1CCc2c(c3ccccc3n2Cc2ccc(C(=O)NO)cc2)C1 [Tubastatin A]
# Method in brief: as §1
# [1] = compound: CNC(=O)C1=CC=CC=C1NC2=NC(=NC=C2Cl)NC3=C(C=C(C=C3)N4CCOCC4)OC
# Method in brief: as §1
# defactinib = compound: CNC(=O)c1ccc(Nc2ncc(C(F)(F)F)c(NCc3nccnc3N(C)S(C)(=O)=O)n2)cc1 [defactinib]
# Method in brief: as §1
# [2] = compound: CNc1nc(-c2ccc3c(N)n[nH]c3c2)cc(N2C[C@@H](C(=O)NC3CCCCC3)CC[C@H]2C)n1
# Method in brief: as §1
# encorafenib = compound: COC(=O)N[C@@H](C)CNc1nccc(-c2cn(C(C)C)nc2-c2cc(Cl)cc(NS(C)(=O)=O)c2F)n1 [encorafenib]
# Method in brief: as §1
# [3] = compound: COC(=O)[C@H](CCSC)NC(=O)C1=C(C=C(C=C1)NC[C@H](CS)N)C2=CC=CC=C2
# Method in brief: as §1
# alisertib = compound: COc1cc(Nc2ncc3c(n2)-c2ccc(Cl)cc2C(c2c(F)cccc2OC)=NC3)ccc1C(=O)O [alisertib]
# Method in brief: as §1
# [4] = compound: COc1cc2nc(-c3cc(F)ccc3O)nc(N[C@@H]3CNC[C@H]3C(C)(C)O)c2cc1OC
# Method in brief: as §1
# gefitinib = compound: COc1cc2ncnc(Nc3ccc(F)c(Cl)c3)c2cc1OCCCN1CCOCC1 [gefitinib]
# Method in brief: as §1
# lapatinib = compound: CS(=O)(=O)CCNCc1ccc(-c2ccc3ncnc(Nc4ccc(OCc5cccc(F)c5)c(Cl)c4)c3c2)o1 [lapatinib]
# Method in brief: as §1
# pictilisib = compound: CS(=O)(=O)N1CCN(Cc2cc3nc(-c4cccc5[nH]ncc45)nc(N4CCOCC4)c3s2)CC1 [pictilisib]
# Method in brief: as §1
# crizotinib = compound: C[C@@H](Oc1cc(-c2cnn(C3CCNCC3)c2)cnc1N)c1c(Cl)ccc(F)c1Cl [crizotinib]
# Method in brief: as §1
# [5] = compound: C[C@H](C1=CC=C(C=C1)C(=O)NC2=C3C=CNC3=NC=C2)N
# Method in brief: as §1
# duvelisib = compound: C[C@H](Nc1ncnc2nc[nH]c12)c1cc2cccc(Cl)c2c(=O)n1-c1ccccc1 [duvelisib]
# Method in brief: as §1
# gandotinib = compound: Cc1cc(Nc2cc(CN3CCOCC3)c3nc(C)c(Cc4ccc(Cl)cc4F)n3n2)n[nH]1 [gandotinib]
# Method in brief: as §1
# tozasertib = compound: Cc1cc(Nc2cc(N3CCN(C)CC3)nc(Sc3ccc(NC(=O)C4CC4)cc3)n2)n[nH]1 [tozasertib]
# Method in brief: as §1
# doramapimod = compound: Cc1ccc(-n2nc(C(C)(C)C)cc2NC(=O)Nc2ccc(OCCN3CCOCC3)c3ccccc23)cc1 [doramapimod]
# Method in brief: as §1
# bafetinib = compound: Cc1ccc(NC(=O)c2ccc(CN3CC[C@H](N(C)C)C3)c(C(F)(F)F)c2)cc1Nc1nccc(-c2cncnc2)n1 [bafetinib]
# Method in brief: as §1
# [6] = compound: Cc1cccc(CC(=O)N2CCc3c2ccc(-c2cn(C)c4ncnc(N)c24)c3F)n1
# Method in brief: as §1
# UniProt Q15464, sequence (Q15464 whole entry, looked up): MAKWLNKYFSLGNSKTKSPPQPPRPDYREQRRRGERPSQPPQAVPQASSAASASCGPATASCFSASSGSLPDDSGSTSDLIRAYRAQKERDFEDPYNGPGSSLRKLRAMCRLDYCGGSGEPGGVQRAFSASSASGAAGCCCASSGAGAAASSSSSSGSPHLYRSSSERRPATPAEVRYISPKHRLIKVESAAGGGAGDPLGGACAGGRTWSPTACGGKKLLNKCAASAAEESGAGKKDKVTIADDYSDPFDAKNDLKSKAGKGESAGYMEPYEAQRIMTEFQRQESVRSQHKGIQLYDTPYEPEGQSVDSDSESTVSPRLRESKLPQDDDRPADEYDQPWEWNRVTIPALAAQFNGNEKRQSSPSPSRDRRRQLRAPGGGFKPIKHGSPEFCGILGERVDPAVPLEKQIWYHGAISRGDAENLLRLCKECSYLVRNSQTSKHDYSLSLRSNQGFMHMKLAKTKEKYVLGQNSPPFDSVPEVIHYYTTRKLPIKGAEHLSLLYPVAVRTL
# UniProt Q9UL54, sequence (Q9UL54 whole entry, looked up): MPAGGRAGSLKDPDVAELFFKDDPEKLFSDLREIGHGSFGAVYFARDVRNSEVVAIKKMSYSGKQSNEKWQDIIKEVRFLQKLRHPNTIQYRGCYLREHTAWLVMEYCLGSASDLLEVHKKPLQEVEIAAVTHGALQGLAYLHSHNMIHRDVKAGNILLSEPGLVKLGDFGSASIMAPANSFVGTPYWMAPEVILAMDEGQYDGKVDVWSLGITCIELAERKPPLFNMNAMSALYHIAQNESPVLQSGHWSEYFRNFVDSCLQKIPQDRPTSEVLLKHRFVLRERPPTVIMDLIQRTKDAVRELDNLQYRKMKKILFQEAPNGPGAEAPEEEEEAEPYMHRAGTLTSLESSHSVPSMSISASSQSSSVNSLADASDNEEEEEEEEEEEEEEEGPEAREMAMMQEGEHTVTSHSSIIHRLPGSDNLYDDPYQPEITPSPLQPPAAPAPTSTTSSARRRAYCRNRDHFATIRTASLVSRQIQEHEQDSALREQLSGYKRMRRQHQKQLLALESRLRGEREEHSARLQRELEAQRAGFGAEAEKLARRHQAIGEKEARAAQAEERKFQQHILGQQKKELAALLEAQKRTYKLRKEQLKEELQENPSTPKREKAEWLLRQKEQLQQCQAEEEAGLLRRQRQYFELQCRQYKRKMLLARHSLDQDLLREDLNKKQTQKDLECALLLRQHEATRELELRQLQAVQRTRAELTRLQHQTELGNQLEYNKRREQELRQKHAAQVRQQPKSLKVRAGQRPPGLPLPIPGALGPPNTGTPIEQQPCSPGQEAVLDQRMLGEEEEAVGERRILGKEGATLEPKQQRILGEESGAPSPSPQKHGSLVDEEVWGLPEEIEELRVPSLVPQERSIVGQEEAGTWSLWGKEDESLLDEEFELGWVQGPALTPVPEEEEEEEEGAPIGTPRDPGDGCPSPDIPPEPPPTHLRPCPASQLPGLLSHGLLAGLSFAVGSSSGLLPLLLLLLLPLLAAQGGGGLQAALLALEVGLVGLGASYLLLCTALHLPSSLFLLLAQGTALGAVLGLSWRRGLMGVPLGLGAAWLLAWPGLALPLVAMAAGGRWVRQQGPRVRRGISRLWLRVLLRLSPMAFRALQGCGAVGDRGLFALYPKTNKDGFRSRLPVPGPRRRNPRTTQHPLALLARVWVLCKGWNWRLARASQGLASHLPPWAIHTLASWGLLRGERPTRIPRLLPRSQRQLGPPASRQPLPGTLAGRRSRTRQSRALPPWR
# UniProt Q5T011, sequence (Q5T011 whole entry, looked up): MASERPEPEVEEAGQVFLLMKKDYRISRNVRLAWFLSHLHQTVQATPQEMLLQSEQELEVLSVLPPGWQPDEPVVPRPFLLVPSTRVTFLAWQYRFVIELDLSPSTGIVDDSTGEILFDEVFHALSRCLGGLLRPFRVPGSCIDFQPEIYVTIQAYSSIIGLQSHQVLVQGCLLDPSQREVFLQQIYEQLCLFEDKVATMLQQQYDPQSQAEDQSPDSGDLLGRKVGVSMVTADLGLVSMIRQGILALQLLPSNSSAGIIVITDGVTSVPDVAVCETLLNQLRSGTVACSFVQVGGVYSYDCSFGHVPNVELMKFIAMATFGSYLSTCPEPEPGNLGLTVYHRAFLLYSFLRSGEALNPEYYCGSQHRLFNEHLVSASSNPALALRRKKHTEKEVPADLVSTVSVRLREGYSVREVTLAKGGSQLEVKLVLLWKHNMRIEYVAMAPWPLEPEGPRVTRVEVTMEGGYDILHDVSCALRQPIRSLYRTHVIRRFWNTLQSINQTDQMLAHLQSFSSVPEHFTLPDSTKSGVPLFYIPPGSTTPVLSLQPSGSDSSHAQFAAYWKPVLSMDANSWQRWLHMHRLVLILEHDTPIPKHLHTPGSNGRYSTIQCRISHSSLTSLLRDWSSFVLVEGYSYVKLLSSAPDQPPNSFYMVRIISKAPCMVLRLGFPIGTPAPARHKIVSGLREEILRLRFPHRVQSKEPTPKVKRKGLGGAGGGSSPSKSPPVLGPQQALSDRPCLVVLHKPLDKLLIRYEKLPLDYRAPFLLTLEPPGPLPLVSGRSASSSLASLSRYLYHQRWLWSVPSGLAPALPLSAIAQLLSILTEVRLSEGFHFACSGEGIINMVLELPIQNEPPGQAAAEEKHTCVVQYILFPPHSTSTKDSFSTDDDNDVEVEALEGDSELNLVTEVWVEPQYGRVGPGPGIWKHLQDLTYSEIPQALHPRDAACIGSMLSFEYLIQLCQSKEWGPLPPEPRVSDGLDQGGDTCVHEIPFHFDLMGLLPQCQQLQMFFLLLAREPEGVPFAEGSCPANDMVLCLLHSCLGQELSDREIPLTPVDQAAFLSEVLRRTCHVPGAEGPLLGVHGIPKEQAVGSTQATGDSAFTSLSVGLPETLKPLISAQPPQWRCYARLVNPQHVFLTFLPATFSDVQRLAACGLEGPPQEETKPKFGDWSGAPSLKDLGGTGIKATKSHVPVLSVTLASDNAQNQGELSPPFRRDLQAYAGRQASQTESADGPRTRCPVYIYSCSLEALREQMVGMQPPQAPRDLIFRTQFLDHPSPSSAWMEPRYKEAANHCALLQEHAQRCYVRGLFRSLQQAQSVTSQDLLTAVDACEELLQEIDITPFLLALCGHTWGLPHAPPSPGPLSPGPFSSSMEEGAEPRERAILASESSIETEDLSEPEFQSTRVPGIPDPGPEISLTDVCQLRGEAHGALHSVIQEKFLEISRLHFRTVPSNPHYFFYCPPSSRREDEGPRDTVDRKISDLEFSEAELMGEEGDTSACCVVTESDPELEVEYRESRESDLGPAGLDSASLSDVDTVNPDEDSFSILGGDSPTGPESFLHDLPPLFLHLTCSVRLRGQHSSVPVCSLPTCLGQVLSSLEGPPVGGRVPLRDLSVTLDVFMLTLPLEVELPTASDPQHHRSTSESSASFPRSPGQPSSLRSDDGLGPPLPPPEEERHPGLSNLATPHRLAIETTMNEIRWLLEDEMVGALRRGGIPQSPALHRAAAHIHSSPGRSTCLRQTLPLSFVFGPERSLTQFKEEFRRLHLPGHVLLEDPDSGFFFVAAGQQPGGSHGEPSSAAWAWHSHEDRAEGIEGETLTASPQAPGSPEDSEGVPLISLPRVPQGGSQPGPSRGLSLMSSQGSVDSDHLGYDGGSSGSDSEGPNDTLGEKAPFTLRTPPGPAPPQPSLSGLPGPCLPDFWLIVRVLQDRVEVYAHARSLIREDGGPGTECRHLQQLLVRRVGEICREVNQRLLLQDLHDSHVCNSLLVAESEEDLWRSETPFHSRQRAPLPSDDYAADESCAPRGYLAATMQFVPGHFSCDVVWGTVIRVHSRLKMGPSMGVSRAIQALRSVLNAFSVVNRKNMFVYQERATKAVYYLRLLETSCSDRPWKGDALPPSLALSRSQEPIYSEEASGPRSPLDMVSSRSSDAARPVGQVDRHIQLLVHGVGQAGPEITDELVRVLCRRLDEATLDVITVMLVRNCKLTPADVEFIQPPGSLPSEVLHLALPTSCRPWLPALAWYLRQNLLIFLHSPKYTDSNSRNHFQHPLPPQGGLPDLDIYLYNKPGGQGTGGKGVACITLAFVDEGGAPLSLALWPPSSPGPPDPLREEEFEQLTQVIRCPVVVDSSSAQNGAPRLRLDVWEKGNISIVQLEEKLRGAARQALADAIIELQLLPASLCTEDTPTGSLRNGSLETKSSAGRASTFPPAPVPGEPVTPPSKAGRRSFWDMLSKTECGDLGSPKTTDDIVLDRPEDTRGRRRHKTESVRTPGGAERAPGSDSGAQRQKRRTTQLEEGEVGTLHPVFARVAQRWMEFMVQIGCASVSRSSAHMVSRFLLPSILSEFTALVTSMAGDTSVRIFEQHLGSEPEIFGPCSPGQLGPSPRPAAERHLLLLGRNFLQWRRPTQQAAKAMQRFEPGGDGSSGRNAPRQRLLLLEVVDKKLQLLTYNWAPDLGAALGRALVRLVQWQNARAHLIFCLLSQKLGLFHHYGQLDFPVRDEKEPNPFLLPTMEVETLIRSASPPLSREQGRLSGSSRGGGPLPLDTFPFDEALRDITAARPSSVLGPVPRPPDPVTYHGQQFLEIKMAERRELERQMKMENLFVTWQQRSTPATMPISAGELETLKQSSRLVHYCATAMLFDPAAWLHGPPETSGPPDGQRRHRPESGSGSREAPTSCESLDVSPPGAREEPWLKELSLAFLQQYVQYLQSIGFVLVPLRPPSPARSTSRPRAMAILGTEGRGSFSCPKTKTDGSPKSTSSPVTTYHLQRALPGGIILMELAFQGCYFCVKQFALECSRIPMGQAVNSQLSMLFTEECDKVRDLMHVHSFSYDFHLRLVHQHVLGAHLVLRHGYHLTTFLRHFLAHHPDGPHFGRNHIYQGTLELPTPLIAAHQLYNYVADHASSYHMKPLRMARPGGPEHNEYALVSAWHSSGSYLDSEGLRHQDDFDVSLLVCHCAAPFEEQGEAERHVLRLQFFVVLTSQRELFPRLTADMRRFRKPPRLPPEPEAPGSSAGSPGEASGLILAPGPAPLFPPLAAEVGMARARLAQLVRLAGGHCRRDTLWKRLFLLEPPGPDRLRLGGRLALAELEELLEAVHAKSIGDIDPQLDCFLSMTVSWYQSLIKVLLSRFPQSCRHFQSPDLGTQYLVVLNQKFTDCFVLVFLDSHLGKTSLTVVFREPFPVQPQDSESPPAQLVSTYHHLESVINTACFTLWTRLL
Target,log2 fold change (alvocidib),log2 fold change (Tubastatin A),log2 fold change [1],log2 fold change (defactinib),log2 fold change [2],log2 fold change (encorafenib),log2 fold change [3],log2 fold change (alisertib),log2 fold change [4],log2 fold change (gefitinib),log2 fold change (lapatinib),log2 fold change (pictilisib),log2 fold change (crizotinib),log2 fold change [5],log2 fold change (duvelisib),log2 fold change (gandotinib),log2 fold change (tozasertib),log2 fold change (doramapimod),log2 fold change (bafetinib),log2 fold change [6]
TAF6L (UniProt Q9Y6J9),0.018,-0.109,-0.035,0.001,-0.116,0.096,-0.051,0.006,0.006,-0.046,-0.044,-0.091,0.035,0.037,0.024,-0.042,0.017,-0.019,-0.009,0.028
SLC19A1 (UniProt P41440),-0.106,0.047,0.025,0.01,0.037,0.011,-0.018,-0.005,0.039,0.026,-0.055,0.005,-0.002,-0.203 (active),-0.037,0.148,-0.021,0.004,-0.053,0.07
SZT2 (UniProt Q5T011),-0.169,0.012,-0.002,,0.109,-0.011,-0.105,-0.193,-0.031,0.094,0.275,0.189,,-0.108,-0.081,-0.17,-0.097,,-0.214,0.22
SLC25A36 (UniProt Q96CQ1),0.024,-0.047,0.048,0.068,0.029,0.041,0,0.04,0.049,0.025,-0.019,,0.022,0.029,-0.122,0.024,-0.09,-0.011,,-0.006
TANK (UniProt Q92844),0.066,-0.043,0.25,0.044,0.068,-0.006,-0.309 (active),-0.006,-0.024,-0.047,0.038,-0.03,0.27,0.021,-0.026,0.141,0.108,-0.038,0.023,-0.162
STAR (UniProt P49675),-0.024,0.448 (active),0.073,0.034,0.005,-0.052,0.063,0.133,,-0.056,,,-0.123,0.117,0.017,0.156,0.063,0.019,,0.142
SOX5 (UniProt P35711),0.048,-0.113,-0.219,0.017,0.074,0.034,-0.025,,-0.104,,0.137,-0.019,0.006,0.007,-0.073,0.06,-0.017,0.026,-0.235,0.007
SF3B6 (UniProt Q9Y3B4),0.05,-0.037,0.016,0.017,0.071,0.014,-0.003,-0.011,-0.027,-0.172,-0.01,-0.083,-0.008,0.009,0.059,-0.069,-0.188,0.047,-0.009,-0.058
SYK (UniProt P43405),-0.142,-0.015,-0.009,-0.105,0.115,0.01,0.154,,0.11,-0.004,-0.086,0.017,,-0.479 (active),0.004,0.272,0.002,0.021,-0.236,0.261
SMTN isoform 6 (UniProt P53814),-0.04,-0.019,0.071,-0.103,-0.013,-0.002,-0.085,0.055,-0.005,0.005,0.103,-0.042,-0.012,-0.06,0.033,0.032,0.019,0.006,0.059,0.028
SH3BP2 isoform 4 (UniProt P78314),-0.023,0.026,0.03,-0.054,0.099,,,,0.053,,-0.135,-0.41 (active),-0.021,0.01,0.053,-0.02,,0.057,-0.105,0.123
SNRPD3 (UniProt P62318),-0.121,0.014,-0.003,-0.046,-0.068,-0.014,0.027,0.017,0.022,0.052,-0.027,-0.06,0.008,-0.233 (active),0.052,0.102,0.028,0.014,0.069,0.11
SLC39A13 (UniProt Q96H72),,-0.125,-0.058,,,,,,,,,,,,,,,,,
TAOK2 isoform 2 (UniProt Q9UL54),,,,,,,,-0.046,,-0.202,,,,,,,,,,
TAF1B (UniProt Q53T94),0.175,-0.083,,-0.024,0.614,0.073,-0.13,-0.177,-0.047,0.016,0.012,0.062,-0.036,-0.058,0.34,-0.157,0.304,0.017,-0.004,0.134
TAOK2 (UniProt Q9UL54),-0.053,0.046,,-0.001,-0.015,-0.033,0.055,0.02,0.02,-0.009,-0.049,-0.054,-0.081,-0.136,-0.002,0.07,-0.026,0.046,-0.004,0.261
SHB (UniProt Q15464),-0.139,-0.108,0.169,,0.067,,,,0.034,,-0.07,,-0.044,-0.305,-0.034,0.186,,0.028,,-0.129
SNAPC2 (UniProt Q13487),-0.034,-0.117,-0.005,,-0.175,,,0.014,,-0.044,,0.08,-0.007,0.024,-0.129,0.01,,0.03,-0.537,-0.033
STK17B (UniProt O94768),,-0.466,0.082,,0.642,,,0.066,,0.094,,,-0.255,,0,,,-0.117,,
SMC4 (UniProt C9JJ64),,,,,,,,,,,,0.006,,,,,,,-0.251,
